The campaign covered roughly 310,000 compounds. About 18,000 (5.8%) were called active. About 22% were inconclusive and are not listed. The call rests on the fitted dose curve; in most records, active means well fitted inhibition curve with a large enough effect; inconclusive means small, poorly fitted or top-dose-only effect, or another doubt; inactive means no such curve, though single readings can be large or run the other way. What follows is part of a selection rich in actives, with near analogues and random picks from the rest. Entries that show only a call come without a potency.
Potency means the concentration at half of the fitted maximal effect.

The assay can be described thus: Primary qHTS for delayed death inhibitors of the malarial parasite plastid, 48 hour incubation. To be noted: P. falciparum luciferase growth in erythrocytes; series mostly up to 28.7 µM. An outline of the steps: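 A one-generation exposure of luciferase-tagged malaria parasites in RPMI 1640/Albumax erythrocyte culture, 37 C and 5% CO2. Inhibition is inferred from decreased luminescence after adding detection reagent.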
(qHTS replaces the single test concentration by a dilution series.)
Turning to `CCNS(=O)(=O)c1ccc(CCC(=O)N2CCN(c3cc(Cl)ccc3C)CC2)cc1`, the Potency result is “inactive”.

Consider `O=C(Nc1cn(-c2ccccc2)nc1-c1ccccc1)c1ccccc1`, for which the Potency entry is “inactive”.

For the molecule `CC(=O)c1ccc(NC(=S)N(Cc2ccccc2)C(C)C2CC2)cc1` (stereo unspecified), the Potency is 13.1 µM (active).

`CC(CCc1ccccc1)NCC(O)c1cccc([N+](=O)[O-])c1` (stereo unspecified): the Potency is 0.233 µM (active).

Consider `Cc1ccc(S(=O)(=O)N(CCCN(C)C)Cc2ccc3c(c2)OCO3)cc1`, for which the Potency result is “inactive”.

On to `C[C@H](NC(=O)c1nc[nH]c1C(=O)NCC(=O)OC(C)(C)C)C(=O)OCc1ccccc1`, for which the Potency result is “inactive”.

In the case of `Cc1ccc(SCc2c(C(=O)N/N=C/c3cccnc3)nnn2-c2nonc2N)cc1`, the Potency entry is “inactive”.

For `COc1ccc(CNC(=O)CSc2n[nH]c(N)n2)cc1OC`, the Potency entry is “inactive”.

For the molecule `O=C(CN1CCCCCC1)N1c2ccccc2Sc2ccc(C(F)(F)F)cc21`, the Potency was 13.1 µM (active).

With `CN1CCc2c(sc3c2c(NCc2ccco2)nc2nnnn23)C1`, the Potency result was “inactive”.

Take `COc1cc(/C=N/Nc2nc3ccccc3s2)ccc1O`: the Potency entry is “inactive”.

In the case of `CCOc1ccc(OCC(=O)OC(C)C(=O)NC2CCCCC2C)cc1` (stereo unspecified), the Potency entry is “inactive”.

Regarding `COC(=O)C1(O)CC(C(C)C)=NN1C(=O)c1ccc(Cl)cc1` (stereo unspecified), the Potency entry was “inactive”.

`CCC1Oc2ccccc2N(CC(=O)NCCCN2CCN(CC)CC2)C1=O` (stereo unspecified): the Potency result is “inactive”.

Consider `CCOc1ccc2cc(C#N)c(SCC(=O)OC)nc2c1`, for which the Potency result is “inactive”.

For `Cc1cc(-c2ccc(S(=O)(=O)N3CCN(c4cccc(C(F)(F)F)c4)CC3)s2)on1`, the Potency result is “inactive”.

`COc1ccccc1-n1c(SCC(=O)O)nc2sc3c(c2c1=O)CCC3`: the Potency result is “inactive”.

`COCCCNC(=O)C1CC(=O)N(CCc2ccc(F)cc2)C1` (stereo unspecified): the Potency entry was “inactive”.

On to `CCOc1ccc(C(C)NC(=O)CN2C(=O)NC3(CCCCC3)C2=O)cc1OCC` (stereo unspecified), for which the Potency result is “inactive”.

Turning to `Cc1cccc2cc(CN(Cc3cccs3)C(c3nnnn3C3CCCC3)C(C)C)c(=O)[nH]c12` (stereo unspecified), the Potency was 2.62 µM (active).

Regarding `Cc1cccn2c(=O)nc(SCC(=O)NCc3ccccc3Cl)nc12`, the Potency entry was “inactive”.

For `CCN(CC(=O)Nc1cc(Cl)ccc1C)C(=O)CSCc1ccc(C)cc1`, the Potency result is “inactive”.

Take `Cc1c(S(=O)(=O)NC(C)c2ccccc2)c(=O)n(C)c(=O)n1C` (stereo unspecified): the Potency entry is “inactive”.

With `O=C(O)CCC(=O)Nc1ccc(OCC2CCCO2)cc1` (stereo unspecified), the Potency entry is “inactive”.

Regarding `COc1ccccc1NC(=O)CCN1CCN(c2ccc(Cl)cc2)CC1`, the Potency entry is “inactive”.

Regarding `CC1C(=O)N(Cc2ccccc2)c2ccccc2N1C(=O)c1ccccc1` (stereo unspecified), the Potency result is “inactive”.

With `COCc1c(C(=O)N/N=C(\C)c2ccncc2)nnn1-c1nonc1N`, the Potency entry was “inactive”.

For the molecule `O=C(Cc1ccsc1)N1CCN(S(=O)(=O)c2cc(C(F)(F)F)cc(C(F)(F)F)c2)CC1`, the Potency result is “inactive”.

`S=c1[nH]cc(-c2ccc(Cl)cc2)n1-c1ccccc1`: the Potency was 1.85 µM (active).

As for `CC1=CC(C)(C)Nc2ccc(OC(=O)C(Cc3ccccc3)N3C(=O)C4CCCCC4C3=O)cc21` (stereo unspecified), the Potency was 13.1 µM (active).

Regarding `Cc1ccc(C(CNC(=O)Nc2ccccc2)N2CCN(C)CC2)cc1` (stereo unspecified), the Potency entry is “inactive”.

Consider `Cc1ccc2c(c1)N(CC(=O)N1CCC(C)CC1)C(=O)c1cccnc1O2`, for which the Potency result is “inactive”.

For `Cc1ccc(S(=O)(=O)N(C)C)cc1NC(=O)c1ccc(-n2cncn2)c([N+](=O)[O-])c1`, the Potency entry is “inactive”.

As to `O=C(CN1CCN(S(=O)(=O)c2ccc(Cl)s2)CC1)N1CCCCC1`, the Potency result is “inactive”.

As for `O=C(NCC(c1cccnc1)N1CCN(c2ccccc2)CC1)Oc1ccccc1` (stereo unspecified), the Potency is 13.1 µM (active).

Consider `CC1=C(C(N)=O)C(c2ccc(F)cc2)n2nc(CCCO)nc2N1` (stereo unspecified), for which the Potency result was “inactive”.

`CCOC(=O)N1CCN(CCC(=O)Nc2cc(OC)ccc2OC)CC1`: the Potency entry is “inactive”.

For `OCC[C@H]1C[C@@H](O)[C@H](O)[C@]2(OCCCc3ccccc32)O1`, the Potency entry was “inactive”.

Take `CCOc1ccc(C(=O)CCC(=O)NC2=NCCS2)cc1`: the Potency entry is “inactive”.

Turning to `CN(CC(=O)NCc1cccnc1)S(=O)(=O)c1cc(Cl)ccc1Cl`, the Potency entry was “inactive”.

Regarding `CCOC(=O)N1CCN(S(=O)(=O)c2ccc(OC)cc2)CC1`, the Potency entry was “inactive”.

For the molecule `Nc1cccc(-c2cc(-c3ccccc3)nc(-c3cccc(N)c3)n2)c1`, the Potency was 10.4 µM (active).

Consider `CCN1CCN(C(c2cccnc2)c2cc(Cl)c3cccnc3c2O)CC1` (stereo unspecified), for which the Potency was 4.15 µM (active).

On to `Cc1ccc(C(=O)Nc2nnc(C3=COCCO3)o2)cc1C`, for which the Potency result was “inactive”.

`Cc1nc(Cl)cc(N/N=C/c2ccccc2)n1`: the Potency entry was “inactive”.

As for `Cc1oc2c(c1C(=O)N1CCOCC1)C(=O)c1ccccc1C2=O`, the Potency is 4.15 µM (active).

On to `CN(C(=O)CN1C(=O)NC(C)(CCc2ccccc2)C1=O)c1ccccc1` (stereo unspecified), for which the Potency entry was “inactive”.

As to `COc1ccc(C(C(=O)NC(C)(C)C)N(C(=O)Cn2nnc3ccccc32)c2ccc(C(C)=O)cc2)cc1O` (stereo unspecified), the Potency result was “inactive”.

As for `COC(=O)C1=C(c2ccc(F)cc2OCc2ccccc2)C[C@@H]2CC[C@H]1N2C(=O)NCc1ccc(Cl)cc1`, the Potency was 11.7 µM (active).

Take `COc1cc(C(C(=O)NC2CCCC2)N(Cc2ccccc2)C(=O)c2snc(C(N)=O)c2N)ccc1O` (stereo unspecified): the Potency entry was “inactive”.

Turning to `CCc1noc(C)c1C(=O)Nc1nc2ccc(OC)cc2s1`, the Potency entry was “inactive”.

In the case of `O=S(=O)(c1ccc(Cl)s1)N1CCC2(CC1)OCCO2`, the Potency result is “inactive”.

In the case of `O=c1c2ccccc2ncn1/N=C/c1ccccc1`, the Potency result is “inactive”.

With `O=[N+]([O-])c1ccc(N(CCO)Cc2ccccc2)c([N+](=O)[O-])c1`, the Potency is 4.65 µM (active).

With `Cc1cccc2cc(CN(C(=O)c3cccs3)c3ccccc3)c(=O)[nH]c12`, the Potency result was “inactive”.

For the molecule `COc1cc(C2NC(=O)NC(c3ccccc3)=C2C(C)=O)c(Br)cc1OCC(N)=O` (stereo unspecified), the Potency entry is “inactive”.

As to `O=C(NCC(c1ccco1)N1CCc2ccccc2C1)c1ccccc1Cl` (stereo unspecified), the Potency result was “inactive”.

Take `Cc1cccc(NC(=O)c2cccc(C(=O)Nc3cccc(C)c3C)n2)c1C`: the Potency result is “inactive”.

`CN(C(=O)Cn1nnc(-c2ccc(F)cc2)n1)C1CCS(=O)(=O)C1` (stereo unspecified): the Potency entry is “inactive”.

Turning to `CCOc1ccc(N(C)Cc2cc(=O)oc3ccc(OC)cc23)cc1`, the Potency result was “inactive”.

`Nc1ccc(Nc2cc(O)c3ncccc3c2)cc1`: the Potency was 10.4 µM (active).

As for `COc1cc(NS(=O)(=O)c2ccccc2)ccc1-n1nc(C)cc1C`, the Potency result was “inactive”.

On to `O=C(NCc1cccc(Cl)c1)C1CCC(=O)N(C2CC2)C1` (stereo unspecified), for which the Potency entry was “inactive”.

Regarding `CCOc1ccc(S(=O)(=O)Nc2cccc(C(=O)NCC3(N4CCCCC4)CCCCC3)c2)cc1`, the Potency was 14.7 µM (active).

Take `O=C(c1ccccc1-c1ccccc1)N1CCOCC1`: the Potency result was “inactive”.

As for `O=S(=O)(Nc1ccc2nc(N3CCOCC3)sc2c1)c1ccccc1`, the Potency result was “inactive”.

Source of the values: PubChem BioAssay AID504832 (National Center for Advancing Translational Sciences (NCATS), 2011).
